hcDAF-12 act: H. contortus DAF-12 nuclear receptor activators, primary screen, cell-based, luminescence, HEK293, lit1-tk-luc reporter; AID 652067, 2013; hit rate 1.4% among 370,000; activation, % at 6.8 µM; HEK293 hcDAF-12 lit1-tk-luc reporter; 0% DMSO, 100% Δ7-dafachronic acid;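 active = activation above the mean of all tested compounds plus 3 SD, cut at about 5.5% in these data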;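 note: 100% = response to 3 µM Δ7-dafachronic acid high control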
SMARCA2 activ: SMARCA2 (BRM) function activators, primary screen, cell-based, luminescence, high throughput; MG213 cells, MMTV-luciferase reporter, dexamethasone, overnight; activation, % at 9.1 µM; hit rate 1% among 370,000; AID 652017, 2013; in the data active = activation above about 7.8%;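 note: 0% = vehicle wells and 100% = reference activator wells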
DAX1 inh-1: DAX1 (NR0B1) inhibitors, primary screen, cell-based, HEK293, Gal4-DAX1, luciferase luminescence; HEK293 Gal4-DAX1 luciferase reporter; inhibition, % at 6.75 µM; hit rate 0.99% among 340,000;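 active = inhibition above the mean over all tested compounds plus 3 SD, cut at about 4.2% in these data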;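 note: 0% = DAX1-transfected cells with DMSO and 100% = empty-vector control cells with DMSO; inhibition shows as a rise in luminescence from relieved DAX1 repression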
Target sequence (P51843 207-470 limits assumed): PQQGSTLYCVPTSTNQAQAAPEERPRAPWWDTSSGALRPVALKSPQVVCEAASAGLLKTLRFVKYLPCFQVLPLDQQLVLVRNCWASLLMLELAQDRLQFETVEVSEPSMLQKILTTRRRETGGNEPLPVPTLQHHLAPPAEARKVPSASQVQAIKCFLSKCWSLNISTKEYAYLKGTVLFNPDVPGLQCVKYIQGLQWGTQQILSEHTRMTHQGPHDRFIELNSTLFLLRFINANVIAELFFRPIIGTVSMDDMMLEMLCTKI
DAX1 inh-2: DAX1 (NR0B1) inhibitors on StAR promoter, primary screen, cell-based, luminescence, SF-1 (NR5A1), full-length DAX-1; hit rate 1.1% among 370,000; inhibition, % at 6.8 µM; AID 652010, 2013; HEK293T StAR-luciferase reporter, SF-1/DAX-1 repression relief;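 active = inhibition above the mean over all tested compounds plus 3 SD, cut at about 3.6% in these data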;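 note: 0% = DAX-1 cells with DMSO and 100% = cells lacking DAX-1 with DMSO; higher inhibition means more luminescence from relief of DAX-1 repression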
hgDAF12 agonist: H. glycines DAF-12 receptor agonists, primary screen, cell-based, luminescence, HEK293, GAL4 fusion, UAS-luciferase. activation, % at 6.8 µM. Nuclear hormone receptor DAF-12 (Heterodera glycines), GAL4 fusion. hit rate 1.8% among 370,000. HEK293 GAL4-hgDAF12 UAS-luciferase reporter, agonist luminescence; normalized to butyrate control;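 active = activation above a cutoff set at the mean of all screened compounds plus 3 SD, cut at about 10% in these data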;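 note: 0% = DMSO wells and 100% = sodium butyrate wells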
ssDAF12 agonist: S. stercoralis DAF-12 nuclear receptor activators, primary screen, cell-based, luminescence, HEK293, GRIP1 co-expression, lit1-tk-luc | Nuclear hormone receptor DAF-12 (Strongyloides stercoralis) | HEK293 ssDAF-12/GRIP1 lit1-tk-luc reporter; % of 3 µM dafachronic acid response | activation, % at 6.8 µM | hit rate 1% among 370,000 | AID 652126, 2013;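 active = activation above the mean over all tested compounds plus 3 SD, cut at about 0.9% in these data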;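 note: 0% = DMSO-only wells and 100% = 3 µM delta7-dafachronic acid wells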
hgDAF12 conf: H. glycines DAF-12 receptor agonists, confirmation, cell-based, luminescence, HEK293, GAL4-LBD fusion; shares compounds with hgDAF12 agonist; HEK293 GAL4-hgDAF12 luciferase reporter, agonist mode; percent of butyrate response; activation, % at 6.8 µM; hit rate 80% among 3,300; AID 743050, 2013;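 active = mean activation over triplicate wells above the hit cutoff derived from the earlier primary screen, cut at about 11% in these data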;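 note: 0% = DMSO low control and 100% = 2 mM sodium butyrate high control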
LXR ag 2: LXR agonists, Gal4 luciferase reporter, confirmation, counter-screen for hgDAF-12 agonist project, cell-based, luminescence, HEK293, H. glycines campaign; shares compounds with hgDAF12 agonist; 24 h; activation, % at 6.8 µM; 3,300 tested, under 10 active; AID 743051, 2013;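 active = mean activation of the triplicate above a set limit carried over from the primary screen, none filed active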
* = called active by the depositor. Most compounds without a hit are left out; they make up all but 4.8% or so of the library.

What do the screens show for `COc1ccccc1N(C)S(=O)(=O)c1ccc(C(=O)NC2CCCCC2)cc1`?
hcDAF-12 act: -3; SMARCA2 activ: -1; DAX1 inh-1: -1; DAX1 inh-2: -1; hgDAF12 agonist: 0; ssDAF12 agonist: -2

What do the screens show for `COc1ccc(-c2nnc(NC(=O)c3ccccc3C)o2)cc1`?
hcDAF-12 act: -1; SMARCA2 activ: -1; DAX1 inh-1: 0; DAX1 inh-2: -1; hgDAF12 agonist: -1; ssDAF12 agonist: -2

What do the screens show for `CCn1cnc2sc(-c3ccccc3)cc2c1=O`?
hcDAF-12 act: 4; SMARCA2 activ: 3; DAX1 inh-1: 1; DAX1 inh-2: 2; hgDAF12 agonist: 17*; ssDAF12 agonist: 0.9*; hgDAF12 conf: 16*; LXR ag 2: 1

Results for CN1C(=O)/C(=C/C=C2\SCCN2C)N(C)C1=S ?
hcDAF-12 act: 2; SMARCA2 activ: 6; DAX1 inh-1: 1; DAX1 inh-2: 2; hgDAF12 agonist: 14*; ssDAF12 agonist: 0; hgDAF12 conf: 15*; LXR ag 2: 1

What do the screens show for `Nc1ccc2c(c1)Cc1cc(N)c(Cl)cc1-2`?
hcDAF-12 act: 4; SMARCA2 activ: 0; DAX1 inh-1: 3; DAX1 inh-2: 2; hgDAF12 agonist: 15*; ssDAF12 agonist: 0; hgDAF12 conf: 12*; LXR ag 2: 0

Results for COc1cc(OC)cc(-c2c(-c3cccs3)c3cc(-c4ccc(OCc5ccccc5)cc4)ccc3n2C)c1 ?
hcDAF-12 act: -2; SMARCA2 activ: 1; DAX1 inh-1: 4; DAX1 inh-2: 0; hgDAF12 agonist: 2; ssDAF12 agonist: -1

What do the screens show for `c1ccc(COc2ccc(OCCCCN3CCCC3)cc2)cc1`?
hcDAF-12 act: 4; SMARCA2 activ: 19*; DAX1 inh-1: 1; DAX1 inh-2: 2; hgDAF12 agonist: 14*; ssDAF12 agonist: -1; hgDAF12 conf: 14*; LXR ag 2: 1

How did O=C(COC(=O)c1ccccc1Cc1ccccc1)Nc1ccc(SC(F)F)cc1 do in these assays?
hcDAF-12 act: 3; SMARCA2 activ: 2; DAX1 inh-1: 1; DAX1 inh-2: 3; hgDAF12 agonist: 14*; ssDAF12 agonist: 0; hgDAF12 conf: 17*; LXR ag 2: 1

What do the screens show for `Brc1ccc(-c2csc(N3CCOCC3)n2)cc1`?
hcDAF-12 act: 3; SMARCA2 activ: -1; DAX1 inh-1: 7.5*; DAX1 inh-2: 4.1*; hgDAF12 agonist: 19*; ssDAF12 agonist: 0; hgDAF12 conf: 11*; LXR ag 2: 1

How did CC1(C)CSC(=S)N1S(=O)(=O)c1ccccc1 do in these assays?
hcDAF-12 act: -1; SMARCA2 activ: -3; DAX1 inh-1: 0; DAX1 inh-2: 0; hgDAF12 agonist: -1; ssDAF12 agonist: -2

What do the screens show for `CCCNc1nc2c(c(=O)n(C)c(=O)n2C)n1Cc1cccc(C)c1`?
hcDAF-12 act: -4; SMARCA2 activ: -2; DAX1 inh-1: -3; DAX1 inh-2: -2; hgDAF12 agonist: -1; ssDAF12 agonist: -2

Results for Cc1ccc(C(=O)NCCc2ccc(F)cc2)s1 ?
hcDAF-12 act: 3; SMARCA2 activ: 1; DAX1 inh-1: 1; DAX1 inh-2: 3; hgDAF12 agonist: 17*; ssDAF12 agonist: 0; hgDAF12 conf: 17*; LXR ag 2: 1

What do the screens show for `CC(C)(C)c1ccc(NC(=O)c2ccsc2)cc1`?
hcDAF-12 act: 6.5*; SMARCA2 activ: 8; DAX1 inh-2: 3; hgDAF12 agonist: 17*; ssDAF12 agonist: 1.0*; hgDAF12 conf: 16*; LXR ag 2: 1

Results for CCCCn1c(=O)c(C(=O)c2ccccc2)nc2ccccc21 ?
hcDAF-12 act: -2; SMARCA2 activ: -1; DAX1 inh-1: 0; DAX1 inh-2: 0; hgDAF12 agonist: -2; ssDAF12 agonist: 0

What do the screens show for `CCOC(=O)C1CCN(C(=O)c2ccc(C)o2)CC1`?
hcDAF-12 act: 2; SMARCA2 activ: -1; DAX1 inh-1: 2; DAX1 inh-2: 0; hgDAF12 agonist: 1; ssDAF12 agonist: -1

What do the screens show for `CCN(CC)S(=O)(=O)c1ccc(NC(=O)c2cccs2)cc1`?
hcDAF-12 act: -1; SMARCA2 activ: 2; DAX1 inh-1: 1; DAX1 inh-2: -1; hgDAF12 agonist: 2; ssDAF12 agonist: -1

How did COc1cc(/C=C/C(=O)OCC(=O)Nc2ccc3c(c2)OCCO3)ccc1OCC#N do in these assays?
hcDAF-12 act: -2; SMARCA2 activ: -2; DAX1 inh-1: 0; DAX1 inh-2: 0; hgDAF12 agonist: 1; ssDAF12 agonist: -2

What do the screens show for `CC(=O)Nc1ccc(C(=O)OCc2ccc(F)cc2Cl)cc1`?
hcDAF-12 act: 1; SMARCA2 activ: -5; DAX1 inh-1: -1; DAX1 inh-2: 0; hgDAF12 agonist: 24*; ssDAF12 agonist: -2; hgDAF12 conf: -1; LXR ag 2: 0

How did O=C(OCc1cccnc1)C1=Cc2ccccc2OC1 do in these assays?
hcDAF-12 act: -1; SMARCA2 activ: 0; DAX1 inh-1: -1; DAX1 inh-2: 1; hgDAF12 agonist: 14*; ssDAF12 agonist: -1; hgDAF12 conf: 3; LXR ag 2: 0

Results for CCN(CC)c1ccc(N=Nc2ncn[nH]2)cc1 ?
hcDAF-12 act: 4; SMARCA2 activ: 4; DAX1 inh-2: 2; hgDAF12 agonist: 15*; ssDAF12 agonist: 0; hgDAF12 conf: 10; LXR ag 2: 0

Results for COc1ccc(C(=O)N/N=C(/C)c2cccc(NC(=O)c3ccccc3F)c2)cc1 ?
hcDAF-12 act: 3; SMARCA2 activ: -3; DAX1 inh-1: 1; DAX1 inh-2: 1; hgDAF12 agonist: 6; ssDAF12 agonist: -1

What do the screens show for `CCCN1CCN(CCCNC(=O)Cn2cc3c(n2)CCCC3)CC1`?
hcDAF-12 act: 1; SMARCA2 activ: 1; DAX1 inh-1: 1; DAX1 inh-2: 1; hgDAF12 agonist: 3; ssDAF12 agonist: -1

Screening data deposited in PubChem by The Scripps Research Institute Molecular Screening Center.
